Drawing on ChEMBL document CHEMBL1961873, “Compounds: GSK PKIS; Assays: Nanosyn kinase panel” (2012), this text covers inhibition for four compounds.

Usually inhibition stands for the relative decrease from the control value, in per cent.

Experiment [1] has as its system Epidermal growth factor receptor (Homo sapiens), P00533 [T790M]. The note with it: at 1 µM.
For experiment [2], the system named is Epidermal growth factor receptor (Homo sapiens), P00533 [L858R,T790M]. As to conditions: at 0.1 µM.
Experiment [3] shares this test system. As to conditions: at 1 µM.
Experiment [4] addresses Ephrin type-A receptor 2 (Homo sapiens) (UniProt P29317). The note with it: at 0.1 µM.
The target is the same in experiment [5]. As to conditions: at 1 µM.
In experiment [6] the target is T1, Ephrin type-A receptor 3 (Homo sapiens) (UniProt P29320).
T1 sequence (whole entry): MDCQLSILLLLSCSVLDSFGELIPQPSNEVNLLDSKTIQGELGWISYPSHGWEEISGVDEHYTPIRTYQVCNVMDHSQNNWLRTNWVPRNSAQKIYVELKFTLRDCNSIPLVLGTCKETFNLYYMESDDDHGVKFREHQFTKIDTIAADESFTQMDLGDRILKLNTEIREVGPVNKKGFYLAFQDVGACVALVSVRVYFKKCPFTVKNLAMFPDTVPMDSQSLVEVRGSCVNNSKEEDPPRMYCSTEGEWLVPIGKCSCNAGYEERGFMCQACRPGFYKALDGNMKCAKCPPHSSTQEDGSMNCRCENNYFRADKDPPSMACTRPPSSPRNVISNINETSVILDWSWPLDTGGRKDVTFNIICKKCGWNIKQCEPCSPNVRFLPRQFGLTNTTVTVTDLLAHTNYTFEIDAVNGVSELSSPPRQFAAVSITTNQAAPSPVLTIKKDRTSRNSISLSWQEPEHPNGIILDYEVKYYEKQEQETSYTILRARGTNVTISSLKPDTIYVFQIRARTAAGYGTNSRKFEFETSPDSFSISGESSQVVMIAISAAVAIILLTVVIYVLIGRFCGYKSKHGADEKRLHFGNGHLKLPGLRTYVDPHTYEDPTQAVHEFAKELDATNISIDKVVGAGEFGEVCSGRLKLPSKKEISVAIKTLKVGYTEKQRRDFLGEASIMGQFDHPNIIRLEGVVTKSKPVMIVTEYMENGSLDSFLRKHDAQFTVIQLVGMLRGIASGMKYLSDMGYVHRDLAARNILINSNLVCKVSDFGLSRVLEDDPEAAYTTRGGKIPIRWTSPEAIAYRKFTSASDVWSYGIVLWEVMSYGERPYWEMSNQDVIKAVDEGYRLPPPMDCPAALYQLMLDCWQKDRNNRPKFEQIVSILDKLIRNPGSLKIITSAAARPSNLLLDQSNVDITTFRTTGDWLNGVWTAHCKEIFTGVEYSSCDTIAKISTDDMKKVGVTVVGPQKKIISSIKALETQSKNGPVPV
As to conditions: at 0.1 µM.

The target of experiment [7] is T1, Ephrin type-A receptor 3 (Homo sapiens). As to conditions: at 1 µM.
Experiment [8] has as its target Ephrin type-A receptor 4 (Homo sapiens) (UniProt P54764). As to conditions: at 0.1 µM.
Experiment [9] shares this target. The note with it: at 1 µM.
Experiment [10] has as its target T2, Ephrin type-B receptor 2 (Homo sapiens) (UniProt P29323).
T2 sequence (whole entry): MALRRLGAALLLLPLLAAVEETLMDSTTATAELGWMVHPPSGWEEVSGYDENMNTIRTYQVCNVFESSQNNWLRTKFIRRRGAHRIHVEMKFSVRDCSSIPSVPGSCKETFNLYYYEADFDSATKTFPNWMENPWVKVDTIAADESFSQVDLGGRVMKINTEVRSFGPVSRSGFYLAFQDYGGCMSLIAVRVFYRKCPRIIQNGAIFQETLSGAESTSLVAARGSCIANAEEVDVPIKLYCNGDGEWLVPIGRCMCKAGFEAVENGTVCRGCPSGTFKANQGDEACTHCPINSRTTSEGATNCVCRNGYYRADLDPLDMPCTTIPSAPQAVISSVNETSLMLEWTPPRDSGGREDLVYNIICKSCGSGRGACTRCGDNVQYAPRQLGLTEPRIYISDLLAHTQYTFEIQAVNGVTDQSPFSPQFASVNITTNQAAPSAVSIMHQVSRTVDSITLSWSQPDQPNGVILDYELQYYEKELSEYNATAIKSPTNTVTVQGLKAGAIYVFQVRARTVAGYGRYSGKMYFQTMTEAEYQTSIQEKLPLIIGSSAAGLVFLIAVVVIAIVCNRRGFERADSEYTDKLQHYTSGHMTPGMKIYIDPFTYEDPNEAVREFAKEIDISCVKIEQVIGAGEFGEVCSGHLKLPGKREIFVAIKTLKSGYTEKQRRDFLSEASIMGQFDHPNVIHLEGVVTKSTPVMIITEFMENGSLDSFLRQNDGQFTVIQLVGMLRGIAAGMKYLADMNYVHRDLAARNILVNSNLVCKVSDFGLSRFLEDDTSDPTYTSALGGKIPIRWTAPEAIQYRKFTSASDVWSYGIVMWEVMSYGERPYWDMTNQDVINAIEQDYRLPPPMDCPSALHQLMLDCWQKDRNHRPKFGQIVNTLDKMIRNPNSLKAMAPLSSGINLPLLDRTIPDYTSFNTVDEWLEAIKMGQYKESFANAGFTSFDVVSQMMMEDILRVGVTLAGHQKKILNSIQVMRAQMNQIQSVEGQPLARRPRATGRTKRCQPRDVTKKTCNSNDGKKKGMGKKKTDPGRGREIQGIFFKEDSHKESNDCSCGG
The note with it: at 0.1 µM.

Experiment [11] addresses T2, Ephrin type-B receptor 2 (Homo sapiens). The note with it: at 1 µM.
Experiment [12] concerns the target T3, Ephrin type-B receptor 3 (Homo sapiens) (UniProt P54753).
T3 sequence (whole entry): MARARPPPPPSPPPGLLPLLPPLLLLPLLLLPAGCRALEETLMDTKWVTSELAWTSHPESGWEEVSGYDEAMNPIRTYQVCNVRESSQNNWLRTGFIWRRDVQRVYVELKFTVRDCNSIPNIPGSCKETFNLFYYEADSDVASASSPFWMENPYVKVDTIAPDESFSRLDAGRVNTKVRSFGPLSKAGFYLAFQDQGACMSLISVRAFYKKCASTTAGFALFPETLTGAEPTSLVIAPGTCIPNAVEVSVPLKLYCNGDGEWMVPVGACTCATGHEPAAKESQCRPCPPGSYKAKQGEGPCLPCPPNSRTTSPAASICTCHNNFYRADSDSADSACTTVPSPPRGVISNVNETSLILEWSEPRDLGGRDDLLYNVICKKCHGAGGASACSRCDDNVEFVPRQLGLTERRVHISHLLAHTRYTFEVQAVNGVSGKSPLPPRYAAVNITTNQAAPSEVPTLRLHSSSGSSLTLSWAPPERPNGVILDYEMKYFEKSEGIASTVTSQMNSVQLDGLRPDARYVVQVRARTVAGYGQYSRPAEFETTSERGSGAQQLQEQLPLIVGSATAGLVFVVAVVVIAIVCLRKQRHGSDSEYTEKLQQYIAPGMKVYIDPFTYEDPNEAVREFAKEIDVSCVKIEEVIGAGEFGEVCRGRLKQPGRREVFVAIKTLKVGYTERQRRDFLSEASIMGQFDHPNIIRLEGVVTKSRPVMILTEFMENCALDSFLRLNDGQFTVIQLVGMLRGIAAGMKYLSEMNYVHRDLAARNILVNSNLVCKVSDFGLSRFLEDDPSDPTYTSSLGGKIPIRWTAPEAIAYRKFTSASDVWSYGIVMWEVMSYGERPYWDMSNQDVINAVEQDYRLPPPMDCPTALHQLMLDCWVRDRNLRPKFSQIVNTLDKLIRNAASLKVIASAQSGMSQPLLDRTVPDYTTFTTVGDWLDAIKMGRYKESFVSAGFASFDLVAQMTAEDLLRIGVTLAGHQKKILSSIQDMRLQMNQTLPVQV
As to conditions: at 0.1 µM.

In experiment [13] the target is T3, Ephrin type-B receptor 3 (Homo sapiens). The note with it: at 1 µM.
Experiment [14] has as its target T4, Ephrin type-B receptor 4 (Homo sapiens) (UniProt P54760).
T4 sequence (whole entry): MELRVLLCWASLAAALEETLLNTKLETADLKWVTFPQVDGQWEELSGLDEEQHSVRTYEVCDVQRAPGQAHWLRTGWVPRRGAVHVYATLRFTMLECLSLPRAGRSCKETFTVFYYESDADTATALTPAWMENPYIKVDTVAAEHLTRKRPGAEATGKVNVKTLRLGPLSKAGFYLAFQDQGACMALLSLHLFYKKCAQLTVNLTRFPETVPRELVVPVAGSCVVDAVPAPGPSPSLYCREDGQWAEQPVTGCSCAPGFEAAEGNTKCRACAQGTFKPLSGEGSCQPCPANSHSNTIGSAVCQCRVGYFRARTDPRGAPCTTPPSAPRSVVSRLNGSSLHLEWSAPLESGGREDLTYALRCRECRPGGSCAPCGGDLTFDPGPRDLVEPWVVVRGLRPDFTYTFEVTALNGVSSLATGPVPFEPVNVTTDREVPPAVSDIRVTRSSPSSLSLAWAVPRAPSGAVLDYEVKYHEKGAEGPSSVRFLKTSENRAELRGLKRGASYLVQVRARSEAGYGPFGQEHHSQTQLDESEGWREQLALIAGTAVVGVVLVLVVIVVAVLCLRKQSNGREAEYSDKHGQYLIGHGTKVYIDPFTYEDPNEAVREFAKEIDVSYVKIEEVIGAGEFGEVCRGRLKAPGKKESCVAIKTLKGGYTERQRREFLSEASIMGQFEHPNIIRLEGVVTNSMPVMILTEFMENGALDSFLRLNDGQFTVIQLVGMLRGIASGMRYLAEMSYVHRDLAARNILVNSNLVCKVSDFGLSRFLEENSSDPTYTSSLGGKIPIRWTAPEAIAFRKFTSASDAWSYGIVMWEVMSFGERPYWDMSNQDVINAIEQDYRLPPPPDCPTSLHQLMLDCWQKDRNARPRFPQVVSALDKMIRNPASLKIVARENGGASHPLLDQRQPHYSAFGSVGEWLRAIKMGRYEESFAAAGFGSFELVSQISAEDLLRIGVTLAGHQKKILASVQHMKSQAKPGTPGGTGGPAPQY
As to conditions: at 0.1 µM.

The target of experiment [15] is T4, Ephrin type-B receptor 4 (Homo sapiens). The note with it: at 1 µM.
Experiment [16] deals with Receptor tyrosine-protein kinase erbB-2 (Homo sapiens) (UniProt P04626). The note with it: at 0.1 µM.
Experiment [17] shares this target. As to conditions: at 1 µM.
Experiment [18] has as its target Receptor tyrosine-protein kinase erbB-4 (Homo sapiens) (UniProt Q15303). The note with it: at 1 µM.
The target of experiment [19] is Tyrosine-protein kinase Fer (Homo sapiens) (UniProt P16591). The note with it: at 0.1 µM.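 Also: reported figures are averaged percent inhibition of FER.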
Experiment [20] addresses Receptor tyrosine-protein kinase erbB-4 (Homo sapiens) (UniProt Q15303). The note with it: at 0.1 µM.

Sequence of Receptor tyrosine-protein kinase erbB-4 (Homo sapiens) (Q15303 whole entry): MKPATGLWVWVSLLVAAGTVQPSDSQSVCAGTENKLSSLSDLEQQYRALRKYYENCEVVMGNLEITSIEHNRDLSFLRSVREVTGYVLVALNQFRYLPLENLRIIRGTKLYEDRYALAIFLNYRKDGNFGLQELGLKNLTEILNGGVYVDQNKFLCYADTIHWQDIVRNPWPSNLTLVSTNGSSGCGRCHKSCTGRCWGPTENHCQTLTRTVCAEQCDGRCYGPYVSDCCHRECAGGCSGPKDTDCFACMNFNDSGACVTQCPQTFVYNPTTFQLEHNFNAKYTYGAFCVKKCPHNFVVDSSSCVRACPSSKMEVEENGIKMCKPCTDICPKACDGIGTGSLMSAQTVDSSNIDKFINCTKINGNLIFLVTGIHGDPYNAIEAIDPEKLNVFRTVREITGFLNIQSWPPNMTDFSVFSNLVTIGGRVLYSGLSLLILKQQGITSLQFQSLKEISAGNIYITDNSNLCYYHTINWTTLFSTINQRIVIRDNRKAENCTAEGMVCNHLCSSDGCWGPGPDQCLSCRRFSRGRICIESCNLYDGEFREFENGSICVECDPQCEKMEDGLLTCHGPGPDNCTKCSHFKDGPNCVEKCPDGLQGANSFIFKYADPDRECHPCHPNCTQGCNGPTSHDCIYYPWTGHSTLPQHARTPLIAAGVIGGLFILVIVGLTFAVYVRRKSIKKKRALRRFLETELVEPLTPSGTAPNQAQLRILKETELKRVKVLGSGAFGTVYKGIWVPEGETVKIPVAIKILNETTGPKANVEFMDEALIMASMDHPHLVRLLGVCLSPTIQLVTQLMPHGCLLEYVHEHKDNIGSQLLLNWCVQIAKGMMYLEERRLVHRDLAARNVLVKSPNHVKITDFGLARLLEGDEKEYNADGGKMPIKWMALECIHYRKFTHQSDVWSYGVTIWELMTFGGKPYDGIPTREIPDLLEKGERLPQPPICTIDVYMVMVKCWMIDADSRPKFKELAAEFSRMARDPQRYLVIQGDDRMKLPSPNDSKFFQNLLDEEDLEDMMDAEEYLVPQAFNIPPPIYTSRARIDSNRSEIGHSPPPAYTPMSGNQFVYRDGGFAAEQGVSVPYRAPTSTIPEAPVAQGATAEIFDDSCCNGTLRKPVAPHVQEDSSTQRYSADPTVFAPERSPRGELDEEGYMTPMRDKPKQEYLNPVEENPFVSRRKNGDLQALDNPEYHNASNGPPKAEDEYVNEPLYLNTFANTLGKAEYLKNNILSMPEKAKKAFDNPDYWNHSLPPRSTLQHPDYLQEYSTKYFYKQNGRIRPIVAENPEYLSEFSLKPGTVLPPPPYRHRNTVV
Sequence of Epidermal growth factor receptor (Homo sapiens), P00533 [T790M] (P00533 whole entry T790M): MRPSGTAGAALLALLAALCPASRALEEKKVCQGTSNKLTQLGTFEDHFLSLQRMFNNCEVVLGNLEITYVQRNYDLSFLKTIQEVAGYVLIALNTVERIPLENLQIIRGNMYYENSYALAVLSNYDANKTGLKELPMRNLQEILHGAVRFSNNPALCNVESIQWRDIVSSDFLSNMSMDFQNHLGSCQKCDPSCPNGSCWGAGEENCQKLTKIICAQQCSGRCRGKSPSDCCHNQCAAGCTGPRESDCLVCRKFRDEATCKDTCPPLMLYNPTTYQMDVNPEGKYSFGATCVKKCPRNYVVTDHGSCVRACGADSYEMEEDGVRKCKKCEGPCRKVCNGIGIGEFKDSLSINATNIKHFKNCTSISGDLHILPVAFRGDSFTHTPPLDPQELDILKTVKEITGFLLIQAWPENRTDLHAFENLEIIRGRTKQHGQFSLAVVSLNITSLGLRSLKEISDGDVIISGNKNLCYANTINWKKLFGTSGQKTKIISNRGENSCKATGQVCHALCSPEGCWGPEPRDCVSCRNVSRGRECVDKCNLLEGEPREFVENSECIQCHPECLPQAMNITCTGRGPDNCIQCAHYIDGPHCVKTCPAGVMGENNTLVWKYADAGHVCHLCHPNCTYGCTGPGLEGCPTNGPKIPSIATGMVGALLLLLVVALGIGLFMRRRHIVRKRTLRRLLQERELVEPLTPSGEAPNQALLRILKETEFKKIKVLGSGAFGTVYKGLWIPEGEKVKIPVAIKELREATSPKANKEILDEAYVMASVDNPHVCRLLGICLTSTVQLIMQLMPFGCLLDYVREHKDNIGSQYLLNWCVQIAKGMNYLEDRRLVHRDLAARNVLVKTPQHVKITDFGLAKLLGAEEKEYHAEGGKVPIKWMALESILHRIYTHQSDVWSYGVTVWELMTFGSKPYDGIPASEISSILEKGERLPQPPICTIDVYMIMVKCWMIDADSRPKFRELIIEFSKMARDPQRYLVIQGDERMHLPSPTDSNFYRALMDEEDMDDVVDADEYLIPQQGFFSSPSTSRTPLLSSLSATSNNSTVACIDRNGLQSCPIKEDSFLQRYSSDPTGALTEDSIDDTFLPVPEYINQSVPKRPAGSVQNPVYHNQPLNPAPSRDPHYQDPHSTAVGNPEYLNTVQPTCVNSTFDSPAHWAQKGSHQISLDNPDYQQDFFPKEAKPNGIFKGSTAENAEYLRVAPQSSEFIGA
Sequence of Ephrin type-A receptor 2 (Homo sapiens) (P29317 whole entry): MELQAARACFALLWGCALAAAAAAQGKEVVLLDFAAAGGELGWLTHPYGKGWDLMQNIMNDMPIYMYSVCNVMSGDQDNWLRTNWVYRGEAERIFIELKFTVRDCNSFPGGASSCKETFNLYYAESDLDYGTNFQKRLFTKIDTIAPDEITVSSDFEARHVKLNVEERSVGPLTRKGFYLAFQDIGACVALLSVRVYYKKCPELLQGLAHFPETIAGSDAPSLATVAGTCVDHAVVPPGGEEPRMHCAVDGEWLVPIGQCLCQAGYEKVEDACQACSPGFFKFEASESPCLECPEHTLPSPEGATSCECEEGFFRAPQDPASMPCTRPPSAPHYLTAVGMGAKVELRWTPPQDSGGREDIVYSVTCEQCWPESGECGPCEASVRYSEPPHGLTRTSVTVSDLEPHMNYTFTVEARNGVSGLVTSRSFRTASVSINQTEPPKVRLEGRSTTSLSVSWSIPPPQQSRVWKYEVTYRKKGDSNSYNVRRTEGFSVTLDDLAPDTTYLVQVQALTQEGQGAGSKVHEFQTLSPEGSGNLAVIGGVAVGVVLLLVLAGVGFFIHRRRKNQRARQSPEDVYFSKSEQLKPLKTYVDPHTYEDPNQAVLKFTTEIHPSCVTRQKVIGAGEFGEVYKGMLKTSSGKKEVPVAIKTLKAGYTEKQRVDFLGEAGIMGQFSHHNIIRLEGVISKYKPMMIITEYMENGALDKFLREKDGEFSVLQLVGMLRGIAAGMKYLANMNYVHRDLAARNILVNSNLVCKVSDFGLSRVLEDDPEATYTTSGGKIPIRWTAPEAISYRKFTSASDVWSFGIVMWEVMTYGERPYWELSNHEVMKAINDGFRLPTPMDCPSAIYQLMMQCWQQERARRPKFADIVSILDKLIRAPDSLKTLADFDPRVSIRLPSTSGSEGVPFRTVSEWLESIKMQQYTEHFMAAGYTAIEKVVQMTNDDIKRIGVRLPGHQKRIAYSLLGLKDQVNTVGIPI
Sequence of Epidermal growth factor receptor (Homo sapiens), P00533 [L858R,T790M] (P00533 whole entry T790M/L858R, looked up): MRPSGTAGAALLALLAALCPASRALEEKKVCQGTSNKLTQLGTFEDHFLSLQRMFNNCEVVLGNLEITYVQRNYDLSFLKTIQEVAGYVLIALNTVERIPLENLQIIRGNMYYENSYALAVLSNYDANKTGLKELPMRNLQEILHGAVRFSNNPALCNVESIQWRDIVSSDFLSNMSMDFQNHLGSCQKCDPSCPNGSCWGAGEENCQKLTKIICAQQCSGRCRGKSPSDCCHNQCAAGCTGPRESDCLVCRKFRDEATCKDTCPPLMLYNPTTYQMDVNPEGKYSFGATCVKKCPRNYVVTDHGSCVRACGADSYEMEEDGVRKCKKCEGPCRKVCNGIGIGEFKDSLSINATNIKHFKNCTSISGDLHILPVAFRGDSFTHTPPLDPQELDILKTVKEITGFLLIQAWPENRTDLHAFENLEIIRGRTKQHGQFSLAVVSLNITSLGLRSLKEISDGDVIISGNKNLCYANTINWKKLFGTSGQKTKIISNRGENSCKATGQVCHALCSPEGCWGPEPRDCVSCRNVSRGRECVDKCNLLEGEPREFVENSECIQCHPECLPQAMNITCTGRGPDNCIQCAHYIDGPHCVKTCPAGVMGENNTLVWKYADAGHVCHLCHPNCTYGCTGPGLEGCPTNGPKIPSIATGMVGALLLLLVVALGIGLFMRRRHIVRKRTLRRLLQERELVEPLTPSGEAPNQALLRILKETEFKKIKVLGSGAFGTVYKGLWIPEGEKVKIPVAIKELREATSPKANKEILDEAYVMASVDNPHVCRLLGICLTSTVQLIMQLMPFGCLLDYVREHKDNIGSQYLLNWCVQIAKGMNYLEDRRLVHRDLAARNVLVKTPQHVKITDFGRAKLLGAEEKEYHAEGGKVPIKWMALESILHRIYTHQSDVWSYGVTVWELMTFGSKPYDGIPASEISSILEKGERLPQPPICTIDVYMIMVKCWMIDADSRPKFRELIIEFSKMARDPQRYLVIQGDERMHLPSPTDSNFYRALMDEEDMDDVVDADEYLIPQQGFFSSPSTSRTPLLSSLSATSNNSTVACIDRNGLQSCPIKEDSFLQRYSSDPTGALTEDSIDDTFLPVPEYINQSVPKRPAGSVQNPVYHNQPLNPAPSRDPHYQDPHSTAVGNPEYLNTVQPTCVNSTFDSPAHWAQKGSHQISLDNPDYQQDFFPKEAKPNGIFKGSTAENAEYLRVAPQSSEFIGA

With `NS(=O)(=O)c1ccc(Nc2cc(-c3ccc(O)c(F)c3)n[nH]2)cc1`, the inhibition is -0.95% in experiment [1]; -2.9% in [2]; -4.28% in experiment [3]; -1.33% in experiment [4]; -1.33% in [5]; -4.5% in experiment [6]. Further, the inhibition in [7] is -0.8%; in experiment [8], -6.46%; in [9], -5.56%; in [10], -3.09%; in experiment [11], -1.29%; in experiment [12] it was -8.08%. Besides, the inhibition in experiment [13] is -5.11%; in experiment [14], -0.68%; in experiment [15], -0.49%; in experiment [16] it was -5.39%; in [17] it was -4.29%; in experiment [18] it was -6.22%. In addition, the inhibition in experiment [19] was 5.83%.
On to `O=C(NCC1CC1)c1ccc(-c2cccc(C(=O)NC3CC3)c2)cc1`, for which the inhibition in [1] was -1.31%; in experiment [2], -1.91%; in experiment [3], 3.8%; in experiment [4], 2.47%; in experiment [5], 1.67%; in experiment [6], 2.75%. The inhibition is 4.67% in experiment [7]; 4.89% in experiment [8]; -0.51% in [9]; 6.78% in experiment [10]; 11.8% in experiment [11]; 3.55% in experiment [12]. In addition, the inhibition was 2.98% in [13]; 1.37% in experiment [14]; 1.03% in [15]; -0.54% in [16]; 1.1% in [17]; 16.7% in [20]. Further, the values for the inhibition in experiment [18] and in experiment [19] were 6.05% and 0.26%, respectively.
Take `COc1cc2ncn(-c3cc(OCc4cccs4)c(C(N)=O)s3)c2cc1OC`: the inhibition was 5.88% in experiment [1]; -0.25% in experiment [2]; 5.43% in [3]; -1.31% in [4]; -1.86% in experiment [5]; -2.47% in [6]. Moreover, the inhibition in [7] was 0.85%; in experiment [8] it was 8.34%; in [9] it was 19.3%; in experiment [10] it was 7.38%; in [11], 20.8%; in experiment [12], -3.17%. Besides, the inhibition is -3.49% in [13]; -2.89% in experiment [14]; -2.46% in experiment [15]; 5.9% in [16]; 12.5% in experiment [17]; 1.73% in [20]. The inhibition came to 6.6% in experiment [18] and 5.05% in experiment [19].
Regarding `Fc1ccc(-c2nc3n(c2-c2ccncc2)CCS3)cc1`, the inhibition is 0.86% in experiment [1]; 1.02% in experiment [2]; 1.42% in experiment [3]; -3.82% in experiment [4]; -3.6% in experiment [5]; -0.22% in [6]. Besides, the inhibition in experiment [7] was -0.79%; in [8], 6.24%; in experiment [9], 3.74%; in experiment [10], 3.72%; in experiment [11], 7.66%; in experiment [12], 2.13%. Moreover, the inhibition in [13] was -1.28%; in experiment [14], -0.26%; in experiment [15], -2.49%; in experiment [16] it was 4.16%; in experiment [17] it was 1.23%; in experiment [20], 9.02%. Further, the inhibition in experiment [18] was determined as 10%; in experiment [19], 2.18%.
